# Assay results taken from the supplement of paper PMC6522484.
# ± gives the standard deviation of the averaged measurements.
# Key:
# DLD1 [1] = assay: cell viability (CellTiter-Glo) relative to plate median (fraction of plate median); higher = more viable cells; conditions: 5 µM; treatment time 24 h; reporter: 7TFP
# Outline: (§1)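 On parallel plates, a Tecan F500 reader recorded either firefly luciferase or CellTiterGlo luminescence. The plates held colorectal cancer cells stably transduced with lentiviral TCF/Wnt firefly luciferase reporters (7TFP or TCF4/Wnt), seeded in 384-well format and treated 24 h later with library compounds at a final 5 µM for 24 h. Per-well signals were normalised to the plate median (webcellHTS2, additive, no log transformation), and two independent replicates were averaged.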
# HCT116 = assay: as above; conditions: 5 µM; treatment time 24 h; reporter: TCF4/Wnt
# Outline: as §1
# SW480 [2] = assay: as above; conditions: 5 µM; treatment time 24 h; reporter: 7TFP
# Outline: as §1
# DLD1 [3] = assay: TCF/Wnt firefly luciferase reporter signal relative to plate median (fraction of plate median); higher = higher Wnt reporter signal; conditions: 5 µM; treatment time 24 h; reporter: 7TFP
# Outline: as §1
# SW480 [4] = assay: as above; conditions: 5 µM; treatment time 24 h; reporter: 7TFP
# Outline: as §1
Compound,cell viability (DLD1 [1]),cell viability (HCT116),cell viability (SW480 [2]),TCF/Wnt firefly luciferase reporter signal (DLD1 [3]),TCF/Wnt firefly luciferase reporter signal (SW480 [4])
O=C(O)CCCc1ccc(N(CCCl)CCCl)cc1,1.02 ± 0.035,0.958 ± 0.011,1.02 ± 0.067,0.974 ± 0.037,0.966 ± 0.0028
Cc1nccc2c1[nH]c1cc(O)ccc12,0.984 ± 0.0099,0.978 ± 0.06,1.01 ± 0.018,1.01 ± 0.03,0.978 ± 0.046
C[C@@H]1O[C@@H](O[C@H]2CC[C@]3(C=O)[C@H]4CC[C@]5(C)[C@@H](C6=CC(=O)OC6)CC[C@]5(O)[C@@H]4CC[C@]3(O)C2)[C@H](O)[C@H](O)[C@H]1O,0.885 ± 0.13,0.4 ± 0.12,0.913 ± 0.025,0.178 ± 0.15,0.263 ± 0.043
CC(=O)O[C@H]1C[C@H](O[C@H]2[C@@H](O)C[C@H](O[C@H]3[C@@H](O)C[C@H](O[C@H]4CC[C@@]5(C)[C@H](CC[C@@H]6[C@@H]5C[C@@H](O)[C@]5(C)[C@@H](C7=CC(=O)OC7)CC[C@]65O)C4)O[C@@H]3C)O[C@@H]2C)O[C@H](C)[C@H]1O[C@@H]1O[C@H](CO)[C@@H](O)[C@H](O)[C@H]1O,0.65 ± 0.044,0.636 ± 0.0042,0.851 ± 0.078,0.264 ± 0.13,0.584 ± 0.057
NC(=O)Cc1ccccc1 [Phenylacetamide],1.11 ± 0.071,1.005 ± 0.0071,1.01 ± 0.016,1.11 ± 0.14,1.11
C/C=C(\C)C(=O)O[C@H]1C[C@@H](OC(C)=O)[C@@]2(C(=O)OC)CO[C@H]3[C@@H](O)[C@@](C)([C@]45O[C@@]4(C)[C@H]4C[C@@H]5O[C@@H]5OC=C[C@@]54O)[C@H]4[C@]1(CO[C@]4(O)C(=O)OC)[C@@H]32,0.998 ± 0.017,0.999 ± 0.087,0.959 ± 0.051,0.973 ± 0.052,0.962 ± 0.04
C[C@@H]1C[C@H](O)[C@@]2(O)[C@]13CC(=O)OC[C@@]2(C)[C@@](C)(O)C(=O)C3,1.115 ± 0.0071,1.03 ± 0.068,1.04 ± 0.021,1.05 ± 0.071,1.03 ± 0.054
CCCCOC(=O)c1ccccc1C(=O)OCCCC,0.944 ± 0.044,0.98 ± 0.013,0.96 ± 0.071,0.847 ± 0.16,0.939 ± 0.03
NCCc1c[nH]c2ccccc12,0.991 ± 0.041,1.03 ± 0.16,0.952 ± 0.061,0.988 ± 0.045,1.03 ± 0.021
Nc1ccc([As](=O)(O)O)cc1,1.01 ± 0.021,1.09 ± 0.092,0.941 ± 0.04,0.976 ± 0.063,0.962 ± 0.028
Cc1ccc(O)cc1.Cc1cccc(O)c1.Cc1ccccc1O,1.085 ± 0.0071,1.08 ± 0.14,1.01 ± 0.014,1.09 ± 0.064,1.09 ± 0.057
CC([C@H](O)c1ccccc1)N(C)C (stereo not given in full),0.991 ± 0.0014,1.015 ± 0.0071,0.966 ± 0.091,0.915 ± 0.09,0.975 ± 0.05
CCC(C)C(=O)c1c(O)c(C)c2oc3c(C)c(O)c(C(=O)C(C)CC)c(O)c3c2c1O (stereo not given),0.997 ± 0.033,0.95 ± 0.11,0.998 ± 0.045,0.9565 ± 0.0035,0.9575 ± 0.0092
C1CCc2nnnn2CC1,0.931 ± 0.05,1.05 ± 0.035,0.925 ± 0.052,0.963 ± 0.017,1.11 ± 0.042
CCn1cc(C(=O)O)c(=O)c2cc3c(cc21)OCO3,0.96 ± 0.016,0.949 ± 0.031,0.847 ± 0.27,0.893 ± 0.058,1 ± 0.11
N#Cc1c(Cl)c(Cl)c(Cl)c(C#N)c1Cl,0.687 ± 0.075,0.465 ± 0.13,1.01 ± 0.052,0.293 ± 0.14,0.286 ± 0.15
NCCc1ccc(O)cc1,0.964 ± 0.11,0.93 ± 0.03,0.953 ± 0.036,0.993 ± 0.15,1.07 ± 0.014
COc1cc([C@@H]2c3cc4c(cc3[C@@H](O)[C@H]3COC(=O)[C@H]23)OCO4)cc(OC)c1O,0.952 ± 0.082,0.613 ± 0.12,1.06 ± 0.021,0.785 ± 0.17,0.742 ± 0.084

Compound,cell viability (DLD1 [1]),cell viability (HCT116),cell viability (SW480 [2]),TCF/Wnt firefly luciferase reporter signal (DLD1 [3]),TCF/Wnt firefly luciferase reporter signal (SW480 [4])
CCC12C=CCN3CC[C@@]4(c5ccc(OC)cc5N(C)[C@H]4[C@@](O)(C(=O)OC)[C@@H]1OC(C)=O)[C@@H]32 (stereo not given in full),0.975 ± 0.035,0.953 ± 0.025,0.9915 ± 0.0021,0.857 ± 0.042,0.821 ± 0.021
C[C@]12CCC(=O)C(O)=C1CC[C@@H]1[C@@H]2CC[C@]2(C)C(=O)CC[C@@H]12,0.956 ± 0.011,0.996 ± 0.076,0.9485 ± 0.0021,1.01 ± 0.023,1.01 ± 0.073
N#C/C(=C\c1cccc(O)c1)C(=O)O [alpha-CYANO-3-HYDROXYCINNAMIC ACID],1.05 ± 0.028,1.01 ± 0.033,1.04 ± 0.028,1.15 ± 0.18,1.02 ± 0.014
CCCCC[C@H](O)c1c(O)cc2c(c1O)C(=O)c1c(O)cc(O)cc1C2=O [Averantin],1.02 ± 0.035,1.075 ± 0.0071,0.9935 ± 0.00071,1 ± 0.11,0.939 ± 0.14
Cc1ccc(C[N+](C)(C)C)o1,1 ± 0.026,1.025 ± 0.0071,1.02 ± 0.014,0.864 ± 0.012,0.903 ± 0.027
"CC1(C)C(=O)[C@@H]2O[C@@H]2[C@@]2(C)C1C[C@@H](O)[C@]1(C)C2CC[C@@]2(C)[C@H](c3ccoc3)OC(=O)C3OC321 (stereo partly drawn) [1,2alpha-EPOXYDEACETOXYDIHYDROGEDUNIN]",1.01 ± 0.032,1.12 ± 0.099,1.01 ± 0.056,0.962 ± 0.013,0.957 ± 0.22
CC1C[C@H]2CC(=O)[C@H]3CCCN4CCC[C@H]2[C@]34C1.[O-][Cl+3]([O-])([O-])O (stereo not given in full),0.97 ± 0.011,1.01 ± 0.031,0.933 ± 0.0042,1.1 ± 0.099,1.1 ± 0.16
O=C([O-])c1ccccc1-c1c2cc(Br)c(=O)cc-2oc2[c]([Hg+])c([O-])c(Br)cc12.[Na+].[Na+].[OH-],0.955 ± 0.0071,0.961 ± 0.13,0.945 ± 0.0099,1 ± 0.15,0.934 ± 0.052
CC(C)N(CCC(C(N)=O)(c1ccccc1)c1ccccn1)C(C)C (stereo not given),0.914 ± 0.077,0.964 ± 0.029,0.981 ± 0.011,1.16 ± 0.071,1.13 ± 0.014
CCCC(C)(COC(N)=O)COC(=O)NC(C)C (stereo not given),1.06 ± 0.014,0.994 ± 0.14,0.97 ± 0.0042,0.887 ± 0.088,0.992 ± 0.082
COP(=S)(OC)Oc1ccc(SC)c(C)c1,1 ± 0.014,1.07 ± 0.085,1.04 ± 0.042,1.07 ± 0.028,1.01 ± 0.1
C[C@@H]1C[C@@H]([C@H](O)CC2CC(=O)NC(=O)C2)C(=O)[C@@H](C)C1,0.892 ± 0.059,0.5955 ± 0.0035,0.967 ± 0.076,0.387 ± 0.088,0.665 ± 0.15
CC1NC(=O)C(NC(=O)c2cnc3ccccc3n2)COC(=O)C(C(C)C)N(C)C(=O)C2CSSCC(C(=O)N(C)C(C(C)C)C(=O)OCC(NC(=O)c3cnc4ccccc4n3)C(=O)NC(C)C(=O)N2C)N(C)C1=O (stereo not given) [Triostin A],0.968 ± 0.028,0.984 ± 0.08,0.992 ± 0.054,0.941 ± 0.073,0.871 ± 0.037
CC1=NCCc2c1[nH]c1cc(O)ccc21,0.971 ± 0.069,1.01 ± 0.11,1.02 ± 0.014,1.02 ± 0.17,0.988 ± 0.031
CC(=O)O[C@H]1CC[C@@]2(C)[C@H](CC[C@@H]3[C@@H]2CC[C@]2(C)[C@@H](C4=CC(=O)OC4)[C@@H](OC(C)=O)C[C@]32O)C1,0.633 ± 0.0092,0.723 ± 0.06,0.82 ± 0.086,0.277 ± 0.1,0.592 ± 0.088
Nc1ccccc1C(=O)O [Anthranilic acid],0.906 ± 0.16,1 ± 0.037,0.98 ± 0.015,0.89 ± 0.044,1.04 ± 0.057
COC(=O)C1=CO[C@@H](C)[C@@H]2CN3CC[C@@]4(C(=O)Nc5ccccc54)[C@H]3C[C@H]12,1.1 ± 0.085,1.07 ± 0.014,1.08 ± 0.035,1.02 ± 0.12,0.96 ± 0.028
